# Activity calls are given as the source filed them. A call without a number means that no potency is given here. The call rests on the fitted dose curve; in most records, active means well fitted activation curve with a large enough effect in the repeat runs; inconclusive means weak or mixed curves; inactive means flat fitted curve, though single readings scatter.
# Target: KiSS-1 receptor (Homo sapiens) (UniProt Q969F8)
# Assay: Human kisspeptin (KISS1R) small molecule agonists, calcium flux assay in KISS1R-HEK293 cells (AID 1920064)
# Conditions: KISS1R-HEK293, calcium flux fluorescence, agonist; series mostly up to 76.8 µM
# Text: National Center for Advancing Translational Sciences [NCATS]
# Division of Preclinical Innovation [DPI]
# U.S. Environmental Protection Agency [EPA]
# National Institutes of Environmental Health Sciences [NIEHS]
# National Toxicology Program [NTP]
# U.S. Food and Drug Administration [FDA]
# Kisspeptin and its receptor KISS1R play key roles in mammalian reproduction due to their involvement in the onset of puberty and control of the hypothalamic-pituitary-gonadal axis such as regulates GnRH release from the hypothalamus. The kisspeptin/KISS1R system also plays a direct role in peripheral organs (including the ovary, testis, uterus, and placenta) and is implicated in reproductive diseases such as miscarriage and polycystic ovary syndrome (PCOS). Abnormal KISS1R activity is associated with abnormal puberty, infertility, endometriosis, and hormone-dependent tumors. The KISS1 receptor (KISS1R, also called GPR54), a G-protein-coupled receptor (GPCR), acts (through phospholipase C) to increase intracellular inositol trisphosphate and then release intracellular calcium stores. Cell-based KISS1R-HEK293 assay is using HEK293 cells that have been genetically engineered to express the human KISS1R, which activity can be measured by calcium signaling. A compound/drug can activate (agonist) KISS1R that can be monitored by levels of intracellular calcium.
# KISS1R-HEK293 cells developed by Codex Corp contain human KISS1R gene, which was stably integrated into HEK 293 cells. The compound activation can be detected by fluorescence intensity via calcium flux assay. This cell line has been used to screen the Tox21 10K compound library to identify agonists of KISS1R.
# KISS1R-Hek293 cells were dispensed at 1500 cells/4uL/well in 1536-well black wall/clear bottom plates using a multidrop dispenser. After the assay plates were incubated at a 37 C/5% CO2 incubator for 18 hours, 4 microL of Calcium Dye Solution was added to each well. The plates were incubated at 37 C for 1 hour. And then 23 nL of compounds dissolved in DMSO, positive controls, or DMSO only was transferred to the assay plate by a pin tool station. The fluorescence intensity in the plates was measured using FDSS 7000EX kinetic plate reader with a filter set of Ex/Em=480/540 for 3 min at 1 sec intervals. Each test compound was measured at 15 concentrations and in triplicates.
# Chain of KiSS-1 receptor (Homo sapiens) (Q969F8 whole entry, looked up): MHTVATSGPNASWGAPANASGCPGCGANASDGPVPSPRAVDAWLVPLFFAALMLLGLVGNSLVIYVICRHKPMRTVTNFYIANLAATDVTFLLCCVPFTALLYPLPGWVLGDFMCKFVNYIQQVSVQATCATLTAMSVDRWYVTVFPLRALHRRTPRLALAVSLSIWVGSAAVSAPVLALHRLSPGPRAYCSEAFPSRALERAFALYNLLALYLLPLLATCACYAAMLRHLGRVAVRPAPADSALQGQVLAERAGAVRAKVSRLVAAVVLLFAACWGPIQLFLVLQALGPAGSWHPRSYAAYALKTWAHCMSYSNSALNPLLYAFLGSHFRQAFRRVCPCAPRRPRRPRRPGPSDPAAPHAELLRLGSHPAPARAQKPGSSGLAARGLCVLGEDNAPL
row,SMILES,Potency
1,COc1ccccc1OC,inactive
2,O=[N+]([O-])c1ccc([As](=O)(O)O)cc1,inactive
3,CCCCn1cc[n+](C)c1,inactive
4,O=c1[nH]c(=O)[nH]c(=O)[nH]1,inactive
5,N#CCCCCC#N,inactive
6,CC(C)(OOC(C)(C)c1ccccc1)c1ccccc1,inactive
7,Cc1ccc2ccccc2c1,inactive
8,CCOP(=S)(OCC)Oc1nc(Cl)c(Cl)cc1Cl,inactive
9,OC(Cc1ccccc1Cl)(Cn1cncn1)C1(Cl)CC1 (stereo not given),inactive
10,CCOP(=S)(OCC)Oc1ccc2c(C)c(Cl)c(=O)oc2c1,inactive
11,ClC1=C(Cl)C2(Cl)C3C(Cl)C(Cl)CC3C1(Cl)C2(Cl)Cl (stereo not given),inactive
12,C=C(C)CCl,inactive
13,O=P(O)(Oc1ccccc1)Oc1ccccc1,inactive
14,O=C(O)C(Cl)Br (stereo not given),inactive
15,CN1C(=O)CCS(=O)(=O)C1c1ccc(Cl)cc1 (stereo not given),inactive
16,CCOC(=O)C1(c2ccccc2)CCN(CCC(C#N)(c2ccccc2)c2ccccc2)CC1,inactive
17,Nc1ccc(N=Nc2ccc(-c3ccc(N=Nc4c(S(=O)(=O)O)cc5cc(S(=O)(=O)O)c(N=Nc6ccccc6)c(O)c5c4N)cc3)cc2)c(N)c1,inactive
18,CCCCCCCCCCCCOS(=O)(=O)O,inactive
19,CNc1cnn(-c2cccc(C(F)(F)F)c2)c(=O)c1Cl,inactive
20,C=C(Cl)CCl,inactive

row,SMILES,Potency
1,CC(C)N(C(=O)CCl)c1ccccc1,inactive
2,C=C(C)[C@@H]1CC=C(C=O)CC1,inactive
3,Cc1cccc(N)c1,inactive
4,CC12CC1(C)C(=O)N(c1cc(Cl)cc(Cl)c1)C2=O (stereo not given),inactive
5,CC(Cl)Cl,inactive
6,ClCC(Cl)(Cl)Cl,inactive
7,CC(=O)CCC(C)=O,inactive
8,CC1(C)C(C=C(Cl)Cl)C1C(=O)OC(C#N)c1cccc(Oc2ccccc2)c1 (stereo not given),inactive
9,CC(C)C(C)(N)C#N (stereo not given),inactive
10,CCOc1ccc(N)cc1,inactive
11,CCCCC#N,inactive
12,CC(C)c1ccc(O)cc1,inactive
13,Cc1nn(-c2cc(NS(C)(=O)=O)c(Cl)cc2Cl)c(=O)n1C(F)F,inactive
14,CCC[N+]1(C)CCCCC1,inactive
15,CN(N=O)C(N)=O,inactive
16,CC1(C)Cc2cccc(O)c2O1,inactive
17,CC(C)(C)C(O)(CCc1ccc(Cl)cc1)Cn1cncn1 (stereo not given),inactive
18,C=CCOC(Cn1ccnc1)c1ccc(Cl)cc1Cl (stereo not given),inactive
19,O=C=NC1CCCCC1,inactive
20,CC(C)Nc1ccc(Nc2ccccc2)cc1,inactive

# — PubChem BioAssay (Tox21)
